From PubChem BioAssay
A selection: hits, their analogues and other compounds. The true share with any hit is near 2.4%.
KAT2A inh: GCN5L2 (KAT2A) acetyltransferase inhibition. Q92830. 390,000 compounds, 0.21% hits. AID 504327. GCN5L2 HAT assay, ThioGlo1 CoA-SH fluorescence. Potency, µM (top dose mostly 58.9 µM), inactives show at the top dose activity change, negative = inhibition, usual class: inhibitors; note: % is set by controls: 0 for no effect and ±100 for the full control effect
Target sequence (Q92830 whole entry, looked up): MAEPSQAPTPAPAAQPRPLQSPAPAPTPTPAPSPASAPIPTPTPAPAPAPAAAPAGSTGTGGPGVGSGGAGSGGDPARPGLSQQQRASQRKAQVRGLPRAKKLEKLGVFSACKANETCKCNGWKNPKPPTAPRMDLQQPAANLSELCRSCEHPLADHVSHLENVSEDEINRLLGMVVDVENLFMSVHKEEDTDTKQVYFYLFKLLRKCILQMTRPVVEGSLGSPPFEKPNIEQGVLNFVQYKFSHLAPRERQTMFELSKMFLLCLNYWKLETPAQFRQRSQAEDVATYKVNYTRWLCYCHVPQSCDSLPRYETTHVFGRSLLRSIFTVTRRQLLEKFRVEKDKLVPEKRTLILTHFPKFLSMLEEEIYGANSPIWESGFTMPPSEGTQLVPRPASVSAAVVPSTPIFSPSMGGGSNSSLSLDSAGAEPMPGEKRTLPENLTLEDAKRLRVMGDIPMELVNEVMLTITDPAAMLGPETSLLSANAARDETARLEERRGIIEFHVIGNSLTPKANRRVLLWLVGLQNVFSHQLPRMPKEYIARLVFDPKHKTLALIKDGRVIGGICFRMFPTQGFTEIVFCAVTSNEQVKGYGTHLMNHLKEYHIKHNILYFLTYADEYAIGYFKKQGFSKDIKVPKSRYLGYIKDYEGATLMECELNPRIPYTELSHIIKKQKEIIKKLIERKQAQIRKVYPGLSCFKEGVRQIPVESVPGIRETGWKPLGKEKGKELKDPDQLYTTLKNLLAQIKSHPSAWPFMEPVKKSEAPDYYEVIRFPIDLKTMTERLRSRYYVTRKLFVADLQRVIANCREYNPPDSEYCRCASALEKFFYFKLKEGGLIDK
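Titration-based screen in which CoA formation is detected via maleimide probe ThioGlo1 (50uM) turning fluorescent on thiol reaction; substrates H3(1-25) 75uM and acetyl-CoA 70uM, GCN5L2 20nM, 20 min incubation at room temperature.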
Pol beta inh: inhibitors of human DNA polymerase beta. 340,000 compounds, 1.3% hits. Pol beta primer extension/strand displacement, fluorescence kinetic. Potency, µM (titrated, usually from 114 µM), without a hit: at the highest dose activity change, negative = inhibition, hits mostly inhibitors. P06746; note: % is set by controls: 0 for no effect and ±100 for the full control effect
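Reaction started by 50 nM substrate onto compound-treated Pol beta (10 nM, 15 min preincubation, room temperature); plates read at 0 min and 10 min. Normalized concentration-effect data fitted by four-parameter Hill equation.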
Pol kappa inh-1: inhibitors of human DNA polymerase kappa | AID 588579 | Q9UBT6 | purified Pol kappa, fluorescent DNA synthesis assay, 10 min | 400,000 compounds, 0.53% hits | Potency, µM (titrated, usually from 107 µM), for the others: at the highest dose activity, negative = inhibition, hits mostly inhibitors; note: % is set by controls: 0 for no effect and ±100 for the full control effect
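50 nM final substrate added after 15 min RT preincubation of 10 nM Pol kappa with compound; fluorescence read at 0 and 10 min.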
GLS inh: blocks human kidney-isoform glutaminase activity; O94925; AID 624170; GLS enzymatic activity, qHTS titration; 410,000 compounds, 0.21% hits; Potency, µM (top dose mostly 45.5 µM), for the others: top-dose activity change, negative = inhibition, usual class: inhibitors; note: % is set by controls: 0 for no effect and ±100 for the full control effect
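Compounds were pin-transferred onto hKGA, after which L-glutamine (1 mM solution) and a detection mix of glutamate oxidase, HRP and Amplex Red were added. Initial and 30 min RT fluorescence reads were collected.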
Pol eta inh-1: inhibitors of human DNA polymerase eta | recombinant Pol eta, fluorescent DNA replication assay | Potency, µM (series often up to 114 µM), without a hit: at the highest dose activity change, negative = inhibition, actives largely listed as inhibitors | 390,000 compounds, 1.2% hits; note: % is set by controls: 0 for no effect and ±100 for the full control effect
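Pol eta at 10 nM preincubated with compounds 15 min at room temperature; reaction started with fluorescent substrate (50 nM final) and read kinetically at 0 and 10 min.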
Pol iota inh: inhibitors of human DNA polymerase iota. Pol iota fluorescent replication assay, 10 min. Potency, µM (top dose mostly 115 µM), without a hit: top-dose activity, negative = inhibition, actives largely listed as inhibitors. 390,000 compounds, 1% hits. AID 588590
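Fluorescent replication assay read twice, at 0 min and 10 min after adding 50 nM (final) substrate. Enzyme (10 nM) and compounds were first incubated 15 min at room temperature; enzyme-free buffer wells were negative controls.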
TbPGK inh: blocks T. brucei phosphoglycerate kinase | shares compounds with Pol kappa inh-1 | TbPGK coupled GAPDH assay, Kinase-Glo luminescence | Potency, µM (doses to about 57.5 µM), without a hit: top-dose activity change, negative = inhibition, usual class: inhibitors | 500 compounds, 79% hits | AID 686980; note: % is set by controls: 0 for no effect and ±100 for the full control effect; nearly all actives have a fitted effect of over 65% in size
Pol iota confirm: Inhibitors of human DNA polymerase iota, confirmation; shares compounds with Pol kappa inh-1; Pol iota primer extension, TAMRA/BHQ fluorescence; Potency, µM, actives largely listed as inhibitors; AID 720496; 1,500 compounds, 77% hits
Pol kappa inh-2: Pol kappa (human) inhibition, cherry-pick confirmation. shares compounds with Pol eta inh-1. purified Pol-kappa, fluorescent strand-displacement substrate. Potency, µM, most hits filed as inhibitors. 920 compounds, 76% hits
Pol eta inh-2: Pol eta (human) inhibition, cherry-pick confirmation; Potency, µM, hits mostly inhibitors; Pol eta primer extension, TAMRA/BHQ fluorescence, 10 min; shares compounds with Pol eta inh-1; 2,600 compounds, 64% hits
Starred values were filed as active, the others as inactive; [ ] = another dose, or the depositor's remark. Calls come from the whole dose curve; as a rule, active = well fitted curve in the direction sought with a large enough effect; inconclusive = small, poorly fitted or top-dose-only effect, or another doubt; inactive = no such curve, though single readings can be large; an effect the other way counts as inactive or inconclusive. Potency is the fitted concentration of half-maximal effect.

Screening CCC1CCCCN1Cc1cn2c(-c3ccc(Br)cc3)nnc2s1 (stereo not given) returned KAT2A inh -7%, Pol beta inh 9%, Pol kappa inh-1 -1%[60.1 µM], GLS inh -1%, Pol eta inh-1 -8% and Pol iota inh 9%.
`CN(C)CCCNc1c2ccccc2nc2ccccc12` gave KAT2A inh -12%, Pol beta inh 2.2µM*, Pol kappa inh-1 25µM*, GLS inh 0%, Pol eta inh-1 22µM*, Pol iota inh 8.9µM*, Pol iota confirm 11* and Pol kappa inh-2 9.5*.
`CCSC1=N/C(=C\c2ccc(-c3ccccc3[N+](=O)[O-])o2)C(=O)S1` gave KAT2A inh -22%, Pol beta inh -16%, Pol kappa inh-1 1%, GLS inh -5%, Pol eta inh-1 -5% and Pol iota inh 6%.
For Cc1ccccc1-c1nn2c(=O)cc(CN3CCN(C(=O)/C=C/c4ccccc4)CC3)nc2s1 the results were KAT2A inh -11%, Pol beta inh inconclusive, Pol kappa inh-1 -8%[60.1 µM], GLS inh 5%, Pol eta inh-1 -23% and Pol iota inh 10%.
`COc1ccc(/C=N/Nc2cc(C)nc3ccc(OC)cc23)c(OC)c1` gave KAT2A inh -13%, Pol beta inh 32µM*, Pol kappa inh-1 inconclusive, GLS inh inconclusive, Pol eta inh-1 inconclusive, Pol iota inh inconclusive, Pol iota confirm 38* and Pol eta inh-2 48*.
For Cc1cc(=O)[nH]c(N/N=C/c2c(O)n(-c3ccccc3)c(=O)c3ccccc23)n1 the results were KAT2A inh -12%, Pol beta inh 45µM*, Pol kappa inh-1 -25%, GLS inh 4%, Pol eta inh-1 22µM*, Pol iota inh 0%, Pol iota confirm 75* and Pol eta inh-2 60*.
Cc1cc(Cl)ccc1NC(=O)Cn1nc(C)c2c(C)n(-c3ccccc3)nc2c1=O was read as KAT2A inh inconclusive, Pol beta inh 40µM*, Pol kappa inh-1 inconclusive, GLS inh -23%, Pol iota inh 50µM*, Pol iota confirm 75*, Pol kappa inh-2 47* and Pol eta inh-2 inconclusive.
For CN(CC(=O)Nc1cccc(F)c1)C(=O)c1cccc(-n2cccc2)c1 the results were KAT2A inh inconclusive, Pol kappa inh-1 inconclusive, GLS inh 1%, Pol eta inh-1 7.9µM*, Pol iota inh 20µM*, Pol iota confirm 30* and Pol eta inh-2 76*.
`CC1=C(C(=O)Nc2ccccc2)C(c2ccc[nH]2)n2ncnc2N1` (stereo not given) gave KAT2A inh inconclusive, Pol beta inh 8.9µM*, Pol kappa inh-1 inconclusive, GLS inh inconclusive, Pol iota inh inconclusive, Pol iota confirm 8.4*, Pol kappa inh-2 3.4* and Pol eta inh-2 8.5*.
